The results in this text go back to PubChem BioAssay (EPA / NIEHS).

For test [1], the target named is Cellular tumor antigen p53 (Homo sapiens) (UniProt P04637). As to the kind of experiment: TOX21_p53_BLA_p2_ratio: Tox21 HCT-116 p53 Agonism Beta-lactamase Assay, Ratio, Phase 2 (AID 2283592). The essentials:
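An inducible beta-lactamase reporter in HCT116 cells signals p53 pathway activation. After 16 h chemical exposure at 37C, cells load CCF4-AM substrate for 2 h at room temperature; activity is the cleaved/uncleaved emission ratio relative to DMSO.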

The target is the same in test [2]. Put plainly: TOX21_p53_BLA_p3_ratio: Tox21 HCT-116 p53 Agonism Beta-lactamase Assay, Ratio, Phase 3 (AID 2283596). The essentials:
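HCT116 p53-bla cells (4000/well) given compound in DMSO (217-fold dilution) after 5 h, incubated 16 h at 37C. CCF4-AM substrate 2 h at room temperature; 460/530 nm emission ratio, gain fitted against DMSO.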

Test [3] in a line: TOX21_p53_BLA_p4_viability: Viability Assessment in the Tox21 HCT-116 p53 Agonism Beta-lactamase Assay, Phase 4 (AID 2283597).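 Also: hits lower the luminescence signal meaning cytotoxicity.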 The essentials: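 Compound exposure of HCT116 cells lasts 16 h at 37C, 5% CO2, with DMSO stocks diluted 217-fold. Cellular ATP is then quantified by CellTiter-Glo luminescence after 30 min at room temperature.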
The target in test [4] is Cellular tumor antigen p53 (Homo sapiens) (UniProt P04637). Put plainly: TOX21_p53_BLA_p5_ratio: Tox21 HCT-116 p53 Agonism Beta-lactamase Assay, Ratio, Phase 5 (AID 2283599). An outline of the steps: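 HCT-116 cells carrying a p53-inducible beta-lactamase reporter were seeded at 4000 cells/well and dosed after 5 h with compound in DMSO (217-fold dilution). After 16 h at 37C, CCF4-AM substrate was added for 2 h, and the 460/530 nm emission ratio was scored as gain-of-signal versus DMSO.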
Sequence of Cellular tumor antigen p53 (Homo sapiens) (P04637 whole entry, looked up): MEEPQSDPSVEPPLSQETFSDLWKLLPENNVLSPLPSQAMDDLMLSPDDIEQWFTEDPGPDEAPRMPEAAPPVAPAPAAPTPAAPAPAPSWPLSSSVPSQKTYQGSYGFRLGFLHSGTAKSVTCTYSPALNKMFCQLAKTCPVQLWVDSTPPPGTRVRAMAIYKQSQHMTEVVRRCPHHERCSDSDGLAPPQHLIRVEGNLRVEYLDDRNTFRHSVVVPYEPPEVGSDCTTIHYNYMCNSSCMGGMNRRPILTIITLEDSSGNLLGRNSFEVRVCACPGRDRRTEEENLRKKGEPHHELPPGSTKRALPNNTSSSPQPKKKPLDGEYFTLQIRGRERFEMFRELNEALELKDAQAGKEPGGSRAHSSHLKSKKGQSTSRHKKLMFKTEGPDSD

Test [5] shares this target. Put plainly: TOX21_p53_BLA_p4_ratio: Tox21 HCT-116 p53 Agonism Beta-lactamase Assay, Ratio, Phase 4 (AID 2283601). An outline of the steps: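 HCT116 cells carrying an inducible beta-lactamase reporter were plated at 4000 cells/well, rested 5 h, then exposed to compounds in DMSO (217-fold dilution) for 16 h at 37C. CCF4-AM substrate was loaded 2 h at room temperature; 460/530 nm emission ratio scored gain-of-signal versus DMSO.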

Test [6] is described as follows: TOX21_p53_BLA_p5_viability: Viability Assessment in the Tox21 HCT-116 p53 Agonism Beta-lactamase Assay, Phase 5 (AID 2283600). The essentials:
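Counter-readout for cytotoxicity: ATP-dependent luminescence from CellTiter-Glo, read in the beta-lactamase wells after 30 min at RT, following a 16 h compound exposure at 37C.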

Test [7] addresses PGR (gene 5241) (UniProt P06401). As to the kind of experiment: TOX21_PR_BLA_Followup_Agonist_ratio: Tox21 HEK293 Progesterone Receptor (PR) Agonism Beta-lactamase Follow-Up Assay, Ratio (AID 2283933). The essentials: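 Agonist-mode follow-up in HEK293T cells carrying a UAS-driven beta-lactamase reporter, grown in 2% charcoal-stripped serum. Compounds act for 16 hr; activity is the ch2/ch1 cleavage ratio, with same-well CellTiter-Glo viability run in parallel.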

Test [8] has the same target. Put plainly: TOX21_PR_BLA_Followup_Antagonist_ratio: Tox21 HEK293 Progesterone Receptor (PR) Antagonism Beta-lactamase Follow-Up Assay, Ratio (AID 2283934).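 Also: PR-UAS-bla HEK293T cells stimulated with 1 nM R5020 agonist for 16 hr.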 The essentials:
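Antagonist mode used 1 nM R5020 (final) as agonist on a beta-lactamase reporter line in HEK293T cells. Activity was taken from the substrate cleavage ratio after 16 hr exposure.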

Test [9] can be described thus: TOX21_PR_BLA_Followup_Antagonist_viability: Viability Assessment in the Tox21 HEK293 Progesterone Receptor (PR) Antagonism Beta-lactamase Follow-Up Assay (AID 2283936).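 Also: hits lower the luminescence signal meaning cytotoxicity.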 The essentials:
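PR-UAS-bla HEK293T cells (3,000/well, 2% charcoal-stripped FBS) given compound plus R5020 agonist, 16 h at 37C. CellTiter-Glo added after bla read, 30 min at room temperature; luminescence loss indicates cytotoxicity.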

In test [10] the target is PGR (gene 5241) (UniProt P06401). Put plainly: TOX21_PR_LUC_Followup_Agonist: Tox21 HEK293 Progesterone Receptor (PR) Agonism Luciferase Follow-Up Assay (AID 2283937; active = hit-call score of the fitted dose curve at least 0.9, where 1 is the maximum; inactive = score below 0.9). The essentials:
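Agonist mode: reporter cells carrying PR-A and luciferase are treated 16 h with test compounds at 37C. Luciferase induction is measured by luminescence and fitted upward against DMSO.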

A short description of test [11]: TOX21_PR_LUC_Followup_Agonist_viability: Viability Assessment in the Tox21 HEK293 Progesterone Receptor (PR) Agonism Luciferase Follow-Up Assay (AID 2283941).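 Also: loss of signal means cytotoxicity so actives lower viability.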 An outline of the steps: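 Luminescent ATP quantitation (CellTiter-Glo) serves as the read-out; a drop flags cytotoxic compounds. Cells are HEK293-PR-A-luc grown in 10% charcoal-stripped FBS, plated 3,000/well, and exposed to compound for 16 h.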

Test [12] is described as follows: UKN5_HCS_SBAD2_cell_viability: Viability Assessment in the University of Konstanz (UKN) Leist Lab Neurite Outgrowth Assay in human iPSC-derived immature Dorsal Root Ganglia Neurons (UKN5) (AID 2284056; active = hit-call score of the fitted dose curve at least 0.9, where 1 is the maximum; inactive = score below 0.9). An outline of the steps: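 iPSC-derived immature peripheral neurons (SBAD2) seeded on Matrigel with CHIR99021, SU5402 and DAPT, dosed 1 h later for 24 h. Viability from Hoechst H-33342 and calcein-AM live staining, high-content imaging; bidirectional fit versus DMSO.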

Test [13] in a line: UKN5_HCS_SBAD2_neurite_outgrowth: University of Konstanz (UKN) Leist Lab Neurite Outgrowth Assay in human iPSC-derived immature Dorsal Root Ganglia Neurons (UKN5) (AID 2284070; active = hit-call score of the fitted dose curve at least 0.9, where 1 is the maximum; inactive = score below 0.9). The settings on record: actives raise or lower the signal. The essentials: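 SBAD2 neurons, 24 h compound treatment, calcein-AM neurite area via HCS imaging; DMSO baseline, gain or loss of signal.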

Test [14] is described as follows: UKN4_HCS_LUHMES_neurite_outgrowth: University of Konstanz (UKN) Leist Lab Neurite Outgrowth Assay in human LUHMES cells (UKN4) (AID 2284206; active = hit-call score of the fitted dose curve at least 0.9, where 1 is the maximum; inactive = score below 0.9). The conditions noted are these: actives raise or lower the signal. The essentials:
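2-day-differentiated LUHMES, 24 h cpd exposure, live calcein-AM + H-33342 stain, HCS fluorescence imaging of neurite area; DMSO = baseline, bidirectional fit.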

Test [15] can be described thus: UKN4_HCS_LUHMES_cell_viability: Viability Assessment in the University of Konstanz (UKN) Leist Lab Neurite Outgrowth Assay in human LUHMES cells (UKN4) (AID 2284232; active = hit-call score of the fitted dose curve at least 0.9, where 1 is the maximum; inactive = score below 0.9). The essentials: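 Human dopaminergic-model LUHMES neurons were exposed to chemicals for 24 h after a 2-day differentiation. Viability was scored by imaging Hoechst H-33342 staining, with activity fitted in both directions relative to DMSO controls.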

A short description of test [16]: UKN2_HCS_IMR90_cell_viability: Viability Assessment in the University of Konstanz (UKN) Leist Lab Neural Crest Cell Migration Assay in human induced IMR90 Pluripotent Stem Cells (UKN2) (AID 2284233; active = hit-call score of the fitted dose curve at least 0.9, where 1 is the maximum; inactive = score below 0.9;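 also: viability of neural crest cells differentiated from IMR90 iPSC measured by calcein-AM fluorescence imaging; cells exposed to compound for 24 h after a 24 h migration phase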). The essentials:
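iPSC-derived (IMR90) neural crest cells seeded around silicone stoppers on PLO/laminin/fibronectin; after 24 h migration in N2-S with EGF/FGF, chemical added for 24 h. Calcein-AM/Hoechst stained 30 min, high-content imaged; bidirectional fit versus DMSO.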

Inconclusive results are not listed. Active and inactive are the calls of the source. The calls were made as follows, unless noted: active = hit-call score of the fitted dose curve at least 0.9, where 1 is the maximum; inconclusive = response in the unintended direction; inactive = score below 0.9.

A word on the AC50: it is the midpoint of the concentration-response curve, whichever way the signal moves.

Sequence of PGR (gene 5241) (P06401 whole entry, looked up): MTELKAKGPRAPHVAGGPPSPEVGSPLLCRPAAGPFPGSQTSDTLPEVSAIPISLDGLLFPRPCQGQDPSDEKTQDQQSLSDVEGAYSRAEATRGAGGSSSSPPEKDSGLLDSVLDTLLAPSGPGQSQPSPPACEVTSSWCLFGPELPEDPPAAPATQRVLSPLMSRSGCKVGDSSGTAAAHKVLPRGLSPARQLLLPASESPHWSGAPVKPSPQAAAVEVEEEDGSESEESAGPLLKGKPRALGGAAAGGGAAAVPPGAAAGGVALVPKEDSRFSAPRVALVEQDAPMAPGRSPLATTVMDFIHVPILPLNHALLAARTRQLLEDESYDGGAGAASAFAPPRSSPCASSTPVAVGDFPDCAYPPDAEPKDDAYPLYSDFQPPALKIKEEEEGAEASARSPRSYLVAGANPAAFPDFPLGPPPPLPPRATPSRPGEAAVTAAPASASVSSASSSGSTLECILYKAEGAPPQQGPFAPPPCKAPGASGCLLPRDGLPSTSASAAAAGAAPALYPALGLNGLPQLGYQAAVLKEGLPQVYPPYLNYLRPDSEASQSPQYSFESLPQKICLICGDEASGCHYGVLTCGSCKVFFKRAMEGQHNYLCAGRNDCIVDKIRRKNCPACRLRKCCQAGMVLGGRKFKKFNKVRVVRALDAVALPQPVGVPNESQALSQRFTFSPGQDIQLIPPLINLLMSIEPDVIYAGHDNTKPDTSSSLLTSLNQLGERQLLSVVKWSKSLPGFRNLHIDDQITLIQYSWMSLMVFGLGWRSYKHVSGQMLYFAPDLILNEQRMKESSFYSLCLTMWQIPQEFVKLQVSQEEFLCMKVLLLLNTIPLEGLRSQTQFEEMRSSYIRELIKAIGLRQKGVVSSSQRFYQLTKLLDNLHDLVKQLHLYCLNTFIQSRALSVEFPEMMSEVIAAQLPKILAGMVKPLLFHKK

Take `CCCCCCBr`: the outcome in test [1], in [2], in test [3], in [4] and in test [5] was inactive.

For the molecule `CCOP(=S)(OCC)SCCl`, the outcome in test [1], in test [2], in test [3], in [6] and in [5] was inactive.

On to `CN1C(=O)CN=C(c2ccccc2)c2cc([N+](=O)[O-])ccc21`, for which the result in test [1], in test [2], in [3], in test [4] and in [6] was inactive.

For `Nc1cc(Cl)ccc1Cl`, the result in test [1], in test [2], in test [3], in test [4], in [6] and in [5] was inactive.

Take `c1ccc2c(c1)Sc1ccccc1N2C[C@@H]1CN2CCC1CC2`: the outcome in test [1], in test [2], in test [3] and in test [4] was inactive. Further, the concentration at half-maximal activity (AC50) in test [5] is 43.6 µM (active).

Turning to `CCC(Cl)[N+](=O)[O-]` (configuration not stated), the outcome in [1], in [2], in test [4], in test [6] and in test [5] was inactive.

For the molecule `O=C1C(Cl)C(CCl)CN1c1cccc(C(F)(F)F)c1` (configuration not stated), the result (in test [1]; in test [2]; in test [3]; in test [4]; in test [5]; with PGR (gene 5241) [7]) was inactive. Further, the result (with PGR (gene 5241) [8]; in test [9]; with PGR (gene 5241) [10]; in test [11]) was inactive.

For the molecule `C(COCC1CO1)OCC1CO1` (configuration not stated), the outcome in [1], in test [2], in test [4], in [6] and in [5] was inactive.

Consider `CN1CCc2cc3c(cc2C1O)OCO3` (configuration not stated), for which the half-maximal activity concentration (AC50) is 46.3 µM (active) in [1], 61.2 µM (active) in test [2], 46.3 µM (active) in test [4] and 46.3 µM (active) in test [5]. In test [6], the outcome was inactive.

On to `CNC(C)Cc1ccc2c(c1)OCO2` (configuration not stated), for which the result in test [1], in [2], in test [3], in [4], in test [12] and in [13] was inactive. For the same molecule, the result in test [14], in test [15] and in test [16] was inactive.

Turning to `S=C=NCc1ccccc1`, the outcome in [1], in test [4], in test [6] and in test [5] was inactive. Moreover, the AC50 in test [2] was 42.9 µM (active).

For `CC(Cl)C(C)Cl` (configuration not stated), the outcome in test [1], in [3] and in test [4] was inactive.

With `CC(C)(Cl)[N+](=O)[O-]`, the result in test [1], in [2] and in test [5] was inactive.

In the case of `O=C1CC[C@@]2(O)[C@H]3Cc4ccc(O)c5c4[C@@]2(CCN3CC2CC2)[C@H]1O5`, the result in [1], in test [2] and in test [5] was inactive.

Regarding `c1cc2c(c(N3CCNCC3)c1)OCCO2`, the result in test [1], in test [3] and in test [4] was inactive.
